Hits are enriched below; roughly 3% of the tested compounds scored in any of these assays.
NLRP3 yeast inh: blocks the NALP3 inflammasome reconstituted in yeast. AID 2825. hit rate 0.39% among 330,000. inhibition, % at 10 µM. Yeast reconstituted NLRP3/ASC/caspase-1, beta-gal luminescence, 24 h;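 active = inhibition of 50% or more; inactive = inhibition below 50%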
Mot1-301 SUMO: blocks SUMOylation pathway, rescuing yeast Mot1-301 growth. S. cerevisiae Mot1-301 growth rescue, ATP luminescence, 38.5C; percent above DMSO median, 100 means doubled. growth rescue, % at 18.8 µM. hit rate 1% among 320,000;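 active = every valid replicate shows activation above 250% relative to neutral control wells; inactive = the rest, any valid replicate at or below 250%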
CHT allo act: allosterically activates the human high affinity choline transporter. Q9GZV3. CHT-expressing cells, membrane potential dye, choline EC20; active compounds read high; LV-AA mutant CHT in HEK293 cells. B-score at 10 µM. hit rate 0.49% among 310,000. AID 488977;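 active = initial fluorescence not abnormally high and integrated response B-score, plate-corrected, over 3 SD above library mean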
Target sequence (Q9GZV3 whole entry, looked up): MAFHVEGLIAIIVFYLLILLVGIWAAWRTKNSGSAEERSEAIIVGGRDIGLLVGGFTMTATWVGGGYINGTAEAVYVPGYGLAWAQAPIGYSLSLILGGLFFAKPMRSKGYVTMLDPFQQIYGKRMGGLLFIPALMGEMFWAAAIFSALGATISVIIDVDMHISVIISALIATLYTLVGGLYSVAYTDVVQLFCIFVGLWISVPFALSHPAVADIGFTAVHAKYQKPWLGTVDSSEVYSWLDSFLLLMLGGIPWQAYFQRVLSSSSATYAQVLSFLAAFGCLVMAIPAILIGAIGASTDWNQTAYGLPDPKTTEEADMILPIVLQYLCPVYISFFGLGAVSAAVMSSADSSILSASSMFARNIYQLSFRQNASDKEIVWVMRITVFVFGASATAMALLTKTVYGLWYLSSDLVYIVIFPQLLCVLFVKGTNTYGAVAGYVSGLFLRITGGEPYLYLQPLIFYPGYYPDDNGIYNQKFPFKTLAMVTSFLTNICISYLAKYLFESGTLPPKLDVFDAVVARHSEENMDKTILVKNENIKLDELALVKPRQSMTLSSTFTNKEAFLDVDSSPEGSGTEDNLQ
NALP1 inh: inhibitors of NALP1 inflammasome in yeast. S. cerevisiae NALP1/ASC/caspase-1 growth, X-gal OD620, 72 h. inhibition, % at 10 µM. AID 2071. hit rate 0.61% among 280,000; in the data active = inhibition mostly above about 24%, no sharp cut-off; inactive = mostly below about 32%
Bfl-1 A1 inh: inhibitors of the anti-apoptotic protein A1, read as caspase activation | MEF A1-2A-BIM cells, Caspase-Glo 3/7 luminescence, 3 h; percent of clofoctol response, vehicle zero | caspase activation, % (test concentration not listed) | hit rate 0.066% among 330,000 | AID 2462;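 active = over half of replicate activation scores above 10%, or exactly half above 10 with the replicate mean above 10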
CHT block: human CHT choline transport inhibition; Q9GZV3; CHT-expressing cells, membrane potential dye, choline response; active compounds read low; B-score at 10 µM; hit rate 0.86% among 310,000; AID 488975;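 active = B-score over 3 SD under the library average, and starting fluorescence ratio not unusually high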;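 note: choline stimulus applied at its EC90 after an EC20 pre-addition; B-score computed on integrated fluorescence ratio after choline addition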
Mot1 SUMO dose: SUMO pathway inhibitors in yeast Mot1-301 growth | shares compounds with Mot1-301 SUMO | S. cerevisiae Mot1-301 galactose growth, ATP luminescence, 24 h; -100 = growth of slx-deleted rescue strain | growth activity, percent, % at 42 µM | 2,300 tested, under 10 active;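 active = Signal drops as the depositor expects, and the fitted half-maximal dose is no more than ten times the top valid tested dose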;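 note: more negative values mean stronger growth rescue toward the control strain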
Numbers stand for hits; . = inactive; ? = inconclusive; / = not tested or not shown; + = active, no number.

SMILES | NLRP3 yeast inh | Mot1-301 SUMO | CHT allo act | NALP1 inh | Bfl-1 A1 inh | CHT block | Mot1 SUMO dose
O=C(Nc1ccccc1C(=O)NC(Cc1ccccc1)C(=O)NC1CCCCC1)c1ccccc1 (centres undefined) | . | . | . | . | . | . | /
Nc1nnc(COc2ccc(Br)cc2Br)s1 | . | + | . | . | . | . | .
Cc1ccc(-n2cc(CN3CCC(O)(c4ccccn4)CC3)c(-c3ccc(F)cc3)n2)cc1 | . | . | . | . | ? | . | /
CC(CNC(=O)c1ccc(-c2ccccc2)cc1)CN(C)C (centres undefined) | . | . | . | . | . | . | /
CC(C)[C@H](NC(=O)c1ccccc1)C(=O)OCC(=O)Nc1ncc(Cl)cc1Cl | . | . | / | / | . | / | /
CC(CNC(=O)C1CCCCC1)NC(=O)C1CCCCC1 (centres undefined) | . | . | . | . | . | . | /
CN(C(=O)c1cncc(Br)c1)C1C2CC3CC(C2)CC1C3 (centres undefined) | . | 780 | . | . | . | . | .
COC(=O)c1ccc(SCC(=O)N2CCC(C)CC2)c([N+](=O)[O-])c1 | . | 836 | . | . | . | . | .
C=CCNC(=O)c1ccc2nc(Cc3ccc(OC)cc3)oc2c1 | / | . | . | / | . | . | /
O=C(c1cc2c(ccc3ccccc32)oc1=O)N1CCCC1 | . | 495 | . | . | . | . | .
CC(C)NC(=O)c1ccccc1NC(=O)CCS(=O)(=O)Cc1ccccc1 | . | . | . | . | . | . | /
CC(=O)Nc1ccc(NC(=O)[C@@H](NC(=O)N2C[C@H]3C[C@@H](C2)c2cccc(=O)n2C3)C(C)C)cc1 | . | . | . | . | . | . | /
O=C(Cn1sc2ccccc2c1=O)NC12CC3CC(CC(C3)C1)C2 | . | 387 | . | . | . | . | .
CCC(C)(C)n1nnnc1C(c1ccc(O)c(OC)c1)N1CCc2ccccc2C1 (centres undefined) | . | . | . | . | . | . | /
CCNCCNC(=O)c1c(O)c2c([nH]c1=O)CCCC2 | . | + | . | . | . | . | .
C[C@H](CO)N1C[C@H](C)[C@@H](CN(C)S(C)(=O)=O)Oc2ccc(NS(=O)(=O)c3ccccc3)cc2C1=O | . | . | / | / | . | / | /
Cc1cc([N+](=O)[O-])nn1CC(=O)NNC(=S)Nc1ccc([N+](=O)[O-])cc1 | . | 672 | . | . | . | . | .
Cc1ccsc1CN(C)C(=O)CN1C(=O)NC2(CCCc3ccccc32)C1=O (centres undefined) | . | . | / | / | . | / | /
CCC1CCCCN1S(=O)(=O)c1ccc(-n2cnnn2)c(C)c1 (centres undefined) | . | . | . | . | . | . | /
COc1ccc(N2C(=O)CC(Sc3n[nH]c(-c4ccccc4)n3)C2=O)cc1 (centres undefined) | . | . | . | . | . | . | /
O=C(NC12CC3CC(CC(C3)C1)C2)N(Cc1ccccc1)Cc1ccncc1 | . | . | . | . | . | . | /
O=C(c1cc(Br)ccc1O)N1CCN(S(=O)(=O)Cc2ccccc2)CC1 | . | . | / | / | . | / | /
Cc1cccc(CS(=O)(=O)Cc2ccc(C(=O)NCC3CCCO3)o2)c1 (centres undefined) | . | 666.8 | . | . | . | . | .
CN(C)S(=O)(=O)c1cc(NC(=O)CSc2nn(-c3ccc(Cl)cc3)c(=S)s2)ccc1Cl | . | 555 | . | . | . | . | .
Cc1nc2ccccc2n1Cc1ccccc1 | . | . | . | . | . | . | /
SMILES | NLRP3 yeast inh | Mot1-301 SUMO | CHT allo act | NALP1 inh | Bfl-1 A1 inh | CHT block | Mot1 SUMO dose
O=C1c2ccccc2CN1Cc1ccccc1 | . | . | . | . | . | . | /
C=CCc1c(C)[nH]c2c(OC)cccc2c1=S | . | . | . | . | . | . | /
CCO/C=C1/C(=O)N(c2ccccc2OC)C(=O)c2ccccc21 | . | . | . | . | . | . | /
O=C(Cn1nc(C(F)(F)F)c2c1CCCC2)N1CCOCC1 | . | 772 | . | . | . | . | .
CC(C)(C)n1nnnc1C(c1cccc(C#N)c1)N1CCCCCC1 (centres undefined) | . | . | . | . | . | . | /
COc1ccc(OC)c(CN2CCN(CC(=O)Nc3ccccc3C(=O)NC3CC3)CC2)c1 | . | . | / | / | . | / | /
COc1cc(C(=O)COC(=O)c2cc([N+](=O)[O-])ccc2N2CCOCC2)ccc1OC(F)F | . | 662 | . | / | . | . | .
COc1ccc(S(=O)(=O)NCCC(=O)N2CCCN(C)CC2)cc1 | . | . | / | / | . | / | /
O=S1(=O)C=C(Sc2nnc(-c3ccccc3)o2)c2ccccc21 | . | 917 | . | . | ? | . | .
O=C(NNC(=O)C12CC3CC(CC(C3)C1)C2)c1ccccn1 | . | 998 | . | . | . | . | .
Cc1ccc2c(c1)/C(=N/OS(=O)(=O)c1ccccc1)CCS2 | . | . | . | / | . | . | /
CCCCOCCCNS(=O)(=O)Cc1ccccc1 | . | 366 | . | . | . | . | .
CCCCCCNc1c(C(=O)OCC)c(=O)[nH]c2ccccc12 | . | 778 | . | . | . | . | .
N#Cc1c(NC(=O)c2ccc([N+](=O)[O-])o2)sc2c1CCC2 | . | 466 | . | . | . | . | .
CC1CN(C(=O)c2cc([N+](=O)[O-])cc([N+](=O)[O-])c2)CC(C)O1 (centres undefined) | . | + | . | . | . | . | .
Cc1cc(C)cc(C(=O)N2CCC3(CC2)NCCc2[nH]cnc23)c1 | . | 396 | . | . | . | . | .
COc1ccc(OCc2cc(C(=O)O)c(C)o2)cc1 | . | . | . | . | . | . | /
Cc1ccc(S(=O)(=O)Oc2ccccc2N2C(=O)C3CC=CCC3C2=O)cc1 (centres undefined) | . | + | . | . | . | . | .
CC(C(=O)Nc1ccccc1-c1ccccc1)N1CCN(Cc2ccccc2)CC1 (centres undefined) | . | 527.8 | . | . | . | . | .
O=C(Nc1ccc(Cl)c(C(=O)N2CCOCC2)c1)c1ccccc1 | . | . | . | . | . | . | /
Cc1cc(C)cc(OC(=O)CS(=O)c2ccc(C(F)(F)F)cc2[N+](=O)[O-])c1 (centres undefined) | . | 511 | . | . | . | . | .
COc1ccc(C)cc1-n1nnnc1SCC(=O)NC1CCS(=O)(=O)C1 (centres undefined) | . | . | / | / | . | / | /
CC(=O)N(C)c1ccc(N2CCOCC2)c2c1C(=O)c1ccccc1C2=O | . | 455.9 | . | / | . | . | .
CCOC(=O)CN1CCC(c2cc(-c3ccc(Cl)cc3)n[nH]2)CC1 | . | . | . | . | . | . | /

Screening results from PubChem.
